Data: PubChem BioAssay (NCATS)

Assay: Cell Proliferation Assay against the TMD8 Cell Line (AID 651645);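 further: cells exposed to compound for 48 h before reading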
Details: TMD8 DLBCL cell line proliferation/viability; at 46.1 µM (top of the series) unless noted
Text: One class of targeted therapeutics showing early clinical success in killing of ABC DLBCL lines are small molecule inhibitors of the Bruton tyrosine kinase (BTK) 11.
Prior to any combination assays, using an NCATS developed oncology compound library called the Mechanism of Interrogation Plate (MIPE), two well studied ABC DLBCL lines (TMD8 and HBL1) were screened using a cell viability assay (CellTiterGlo) and a 12-point titration series for each single agent. These initial experiments offered insight into the concentration range that offered the best coverage of activity and non-activity to assure relevant data is generated. In addition to the viability signature associated with this library, we examined the apoptotic response of each agent versus the TMD8 line as judged by caspase 3/7 activation. Activity was assayed at both 8 and 16 hour time-points to gain an appreciation of which agents induced an apoptotic response in a reasonable timeframe from a therapeutic exposure perspective. MIPE was also assayed for single agent viability in a human mesenchymal stem cell (hMSC) line as a surrogate of each library member's potential therapeutic index.
A total of 500 log growing TMD8 cells are seeded per well in 5 uL of a RPMI with glutamine (or Glutamax), without phenol red plus 5% FBS and 1X Pen/Strep into 1536 -solid white high base tissue culture treated Greiner One Bio Plates (789173-F) using a multidrop combi dispenser and a small sterile cassette. Compounds and controls totaling 23nL per well (negative control DMSO and positive control 9.2 uM Bortezomib-final) are immediately added to the plates using a 1536 head pin tool from Kalypsys. The plates are then covered with stainless steel gasket lids from Kalypsys and incubated for 48 hours at 37C under 95% relative humidity with 5% CO2. After 48 hours, the plates are removed and allowed to reach room temperature before 3 uL of Cell Titer Glo reagent (Promega) is added using an Aurora Flying Reagent Dispenser Bioraptor. The plates are then spun at 1000 rpms to remove bubbles and incubated for 15 minutes at room temperature before read on a ViewLux using a luminescent filter with a 10 second exposure. The relative luciferase units are used to calculated percent activity using DMSO as 100% and Bortezomib as 0%.

Compound | viability (% of control)
CO[C@@H]1[C@H](N(C)C(=O)c2ccccc2)C[C@H]2O[C@]1(C)n1c3ccccc3c3c4c(c5c6ccccc6n2c5c31)C(=O)NC4 | 7.74%
O=C(Nc1cccnc1)N1CCC(Cc2cccc(Oc3ccc(C(F)(F)F)cn3)c2)CC1 | 36.7%
CC(C)c1onc(-c2c(Cl)cccc2Cl)c1COc1ccc(/C=C/c2cccc(C(=O)O)c2)c(Cl)c1 | 89.6%
O=C1CCCC2=C1C(c1[nH]ncc1Cl)N=C(Nc1nc3ccccc3o1)N2 (stereo not given) | 75.7%
COc1ccc(COc2cc3oc(=O)c4cc(C(C)O)ccc4c3cc2OC)cc1 (stereo not given) | 57.4%
CCc1ccc(CCOc2ccc(CC3SC(=O)NC3=O)cc2)nc1 (stereo not given) | 79.6%
N#Cc1ccc(C(c2ccc(C#N)cc2)n2cncn2)cc1 | 71.5%
Cc1c(CCOc2ccc(C(=O)O)cc2)c2cc(Cl)ccc2n1C(c1ccccc1)c1ccccc1 | 79.3%
O=S(=O)(N=Cc1c(O)ccc2ccccc12)c1cccs1 | 49.7%
Cc1cnc(Nc2ccc(OCCN3CCCC3)cc2)nc1Nc1cccc(S(=O)(=O)NC(C)(C)C)c1 | 90.7%
CNC(=O)c1ccc(C)c(-n2c(C)cc(OCc3ccc(F)cc3F)c(Br)c2=O)c1 | 53%
CCCc1nc2c(C)cc(-c3nc4ccccc4n3C)cc2n1Cc1ccc(-c2ccccc2C(=O)O)cc1 | 71.5%
Cn1cnc2c(F)c(Nc3ccc(Br)cc3Cl)c(C(=O)NOCCO)cc21 | 79.9%
O=C(Nc1nc2ccccc2n1CCN1CCOCC1)c1cccc([N+](=O)[O-])c1 | 77.2%
Cc1ccnc(NS(=O)(=O)c2ccc(NC(=O)Nc3ccc(S(=O)(=O)Nc4nccc(C)n4)cc3)cc2)n1 | 48.6%
Cc1ccc2c(c1)C(=O)[C@@]1(O)CCN(c3ccccc3)C1=N2 | 77.6%
COc1ccc2nc(S(=O)Cc3ncc(C)c(OC)c3C)[nH]c2c1 (stereo not given) | 52.2%
Cc1cc2c(C(C)C)c(O)c(O)c(C=O)c2c(O)c1-c1c(C)cc2c(C(C)C)c(O)c(O)c(C=O)c2c1O | 5.42%
CCOC(=O)C1=C[C@@]2(CC)CCCN3CCc4c(n1c1ccccc41)[C@H]32 | 87.1% [at 29.8 µM]
CCOc1cc(C=C2C(=O)N(c3ccccc3)N=C2C)cc(Cl)c1OCC(=O)OC | 81.8%

Compound | viability (% of control)
Cc1ccc(-n2nc(C(C)(C)C)cc2NC(=O)Nc2ccc(OCCN3CCOCC3)c3ccccc23)cc1 | 66.7%
CCCS(=O)(=O)Nc1ccc(F)c(C(=O)c2c[nH]c3ncc(Cl)cc23)c1F | 68.5%
c1ccc(-c2nn3c(c2-c2ccnc4cc(OCCN5CCOCC5)ccc24)CCC3)nc1 | 41.4%
NC(=O)C1CCCc2c1[nH]c1ccc(Cl)cc21 (stereo not given) | 94.1%
CN(C(=O)c1ccc(F)cc1C(F)(F)F)C1CCN(c2nnc(-c3ccnn3C)c3ccccc23)CC1 | 70.8%
CCC(C)n1ncn(-c2ccc(N3CCN(c4ccc(OC[C@H]5CO[C@](Cn6cncn6)(c6ccc(Cl)cc6Cl)O5)cc4)CC3)cc2)c1=O (stereo not given in full) | 77.9%
CC(c1cc2ccccc2s1)N(O)C(N)=O (stereo not given) | 92.3% [at 92.2 µM]
CCOc1ccn(-c2ccc(F)cc2)c(=O)c1C(=O)Nc1ccc(Oc2ccnc(N)c2Cl)c(F)c1 | 53.5%
Cc1cc2c(F)c(Oc3ncnn4cc(OC[C@@H](C)O)c(C)c34)ccc2[nH]1 | 42.5%
Nc1ncnc2nc(-c3ccc(N4CCOCC4)nc3)cc(-c3cccc(Br)c3)c12 | 74.7%
CC(C)C[C@H](NC(=O)[C@@H](O)[C@H](N)Cc1ccccc1)C(=O)O | 89.3%
CCn1c(-c2nonc2N)nc2c(C#CC(C)(C)O)ncc(OC[C@H]3CCCNC3)c21 | 22.8%
O=C(O)[C@@H](c1ccc(OCc2ccc3ccccc3n2)cc1)C1CCCC1 | 94.6%
Cc1c(C)c2c(c(C)c1O)CCC(C)(COc1ccc(CC3SC(=O)NC3=O)cc1)O2 (stereo not given) | 71.7%
CCn1c(-c2nonc2N)nc2cnc(Oc3cccc(NC(=O)c4ccc(OCCN5CCOCC5)cc4)c3)cc21 | 19.6%
CCC(C)(C)C(=O)O[C@H]1C[C@@H](C)C=C2C=C[C@H](C)[C@H](CC[C@@H]3C[C@@H](O)CC(=O)O3)[C@H]21 | 80.7% [at 15.4 µM]
CCOc1cc(N2CCC(O)CC2)ccc1Nc1ncc2c(n1)N(C)c1ccccc1C(=O)N2C | 2.87%
CCC(=O)N[C@H]1CC[C@H](C(=O)N(C)c2ccc(-c3nc4ccccc4o3)cc2)C1 | 77.3%
Nc1cccc(S(=O)(=O)N2CCCN(S(=O)(=O)c3ccc4c(c3)OCCO4)CC2)c1 | 46.2%
COc1cc(Nc2ncc3c(n2)-c2ccc(Cl)cc2C(c2c(F)cccc2OC)=NC3)ccc1C(=O)O | 31.4%
